This excerpt belongs to a sample that is enriched for hits.
p53ts 32C kill: p53ts cell cytotoxicity, permissive temperature. AID 924. Potency, µM (top dose mostly 46.1 µM), for inactives: top-dose activity change, negative = cytotoxicity, most hits filed as cytotoxic. actives 0.93% (n = 130,000). H1299-p53A138V at 32C, ATP luminescence viability, 24 h;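 also: potency is read from the fitted curve at half-maximal effect; 0% = DMSO and -100% = full killing by reference compound; nearly all actives have a fitted effect of over 55% in size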
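ATP-content luminescence (ATPlite) read-out after 24 h compound exposure at 32C in H1299-p53A138V cells (600/well). Tested up to 46 uM. Normalized to DMSO (0%) and 100 uM tamoxifen (100% killing); Hill-fit AC50.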
p53ts 39C kill: p53ts cell cytotoxicity, nonpermissive temperature | H1299-p53A138V viability at 39C, ATP luminescence, 24 h | Potency, µM (highest dose often 46.1 µM), for the others: at the top dose activity change, negative = cell killing, usual class: cytotoxic | actives 1.5% (n = 130,000); also: potency is read from the fitted curve at half-maximal effect; % is scaled to controls: 0 for no effect and ±100 for the full control effect; nearly all actives have a fitted effect of over 55% in size
IMPase cell inh: membrane-permeable compound that blocks inositol monophosphatase | P97697 | CHO-M1 cells, IP1 accumulation, HTRF TR-FRET ratio | inhibition (IP1 accumulation), % at 46.1 µM | 120,000 tested, under 10 active | AID 901; active = well fitted curve in the direction sought with a large enough effect in the signal ratio, not every such curve was filed as active; inconclusive = small, poorly fitted or top-dose-only effect, or a change in a side signal; inactive = no such curve, though single readings can be large or run the other way; the % refers to the signal ratio;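 also: cells stimulated with carbachol in lithium chloride buffer; plate controls were DMSO basal wells for no effect and reference inhibitor wells for full effect; higher means more IMPase inhibition seen as more IP1 and lower FRET ratio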
Target sequence (P97697 whole entry, looked up): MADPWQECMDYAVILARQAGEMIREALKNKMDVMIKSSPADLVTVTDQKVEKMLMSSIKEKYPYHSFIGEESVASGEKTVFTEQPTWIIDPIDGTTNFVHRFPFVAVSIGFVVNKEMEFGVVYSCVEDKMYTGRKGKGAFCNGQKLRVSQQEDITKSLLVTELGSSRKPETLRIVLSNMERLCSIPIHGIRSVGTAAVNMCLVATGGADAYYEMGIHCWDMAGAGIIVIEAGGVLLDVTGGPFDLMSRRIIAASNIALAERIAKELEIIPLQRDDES
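In this qHTS, compounds (final up to 46 uM) act on CHO-M1 cells that are then activated through the M1 receptor with carbachol, in pH 7.4 buffer containing 50 mM LiCl, for 30 min. IP1 accumulation is quantified by the IP-One immunoassay.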
IkB signaling: inhibitors of IkB signaling in ABC-DLBCL cells; Potency, µM (top dose mostly 57.1 µM), for inactives: at the highest dose IkBa stabilization activation; ABC-DLBCL IkBa-CBG/CBR dual luciferase ratio, 4 h; response scale: scaled: untreated 0%, proteasome inhibitor 100%; AID 445; actives 0.04% (n = 110,000); active = well fitted curve in the direction sought with a large enough effect in the signal ratio, not every such curve was filed as active; inconclusive = small, poorly fitted or top-dose-only effect, or a change in a side signal; the % refers to the signal ratio;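 also: potency is read from the fitted curve at half-maximal effect; the direction sought is a rising ratio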
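Luminescence ratio of IκBα-fused green versus native red beetle luciferase in OCI-Ly3 cells, 4 h post-doxycycline with compound; red signal alone, scaled from basal (0%) to zero light (-100%), flagged nonspecific or cytotoxic effects.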
Peg3 imprint: induces erasure of genomic imprints in mouse ES cells | mouse ES Peg3-LacZ reporter, beta-gal luminescence, 40 h | Potency, µM (titrated, usually from 60.7 µM), without a hit: at the top dose activity change, positive = activation, most hits filed as activators | actives 0.02% (n = 110,000) | AID 1948; also: potency is read from the fitted curve at half-maximal effect
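Gelatin-coated wells received 300 freshly trypsinized female ES cells with a Peg3LacZ-Neo reporter on the maternal allele, then incubated 40 hours at 37C. BetaGlo was added for 5 minutes at room temperature before a single luminescence read.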
Luciferase inh: inhibitors of firefly luciferase; P08659; purified firefly luciferase, luminescence, 8 min; Potency, µM (doses to about 57.1 µM), inactives show top-dose activity change, negative = inhibition, hits mostly inhibitors; actives 2.2% (n = 72,000); AID 411; also: potency is read from the fitted curve at half-maximal effect; % is scaled to controls: 0 for no effect and ±100 for the full control effect; nearly all actives have a fitted effect of over 40% in size
Target sequence (P08659 whole entry, looked up): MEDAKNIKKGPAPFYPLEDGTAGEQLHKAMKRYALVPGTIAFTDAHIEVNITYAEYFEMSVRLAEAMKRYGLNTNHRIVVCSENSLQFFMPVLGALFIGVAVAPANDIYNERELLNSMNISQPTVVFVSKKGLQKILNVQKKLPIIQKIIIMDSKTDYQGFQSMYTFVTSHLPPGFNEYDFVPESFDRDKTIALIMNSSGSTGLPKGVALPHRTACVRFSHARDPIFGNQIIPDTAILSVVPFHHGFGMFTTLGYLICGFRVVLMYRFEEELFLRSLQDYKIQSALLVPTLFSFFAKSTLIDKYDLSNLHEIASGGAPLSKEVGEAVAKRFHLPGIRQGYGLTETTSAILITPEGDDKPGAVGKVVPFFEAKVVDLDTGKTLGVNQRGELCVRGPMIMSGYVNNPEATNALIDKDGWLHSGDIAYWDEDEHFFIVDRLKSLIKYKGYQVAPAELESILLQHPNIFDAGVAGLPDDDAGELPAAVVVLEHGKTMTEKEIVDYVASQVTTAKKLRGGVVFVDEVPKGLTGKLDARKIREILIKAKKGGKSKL
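Titration-based qHTS; buffer 50 mM imidazole pH 7.2, 50 mM KCl, 7 mM MgCl2, 10 uM ATP, 0.01% Tween 20, 0.05% BSA; luciferase/luciferin detector mix added after compound; 8 min, ambient; luminescence.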
An asterisk follows results filed as active; ? = inconclusive; · = no result shown; [ ] = another dose, or the depositor's remark. Unless noted, calls follow the shape of the dose curve; as a rule, active = well fitted curve in the direction sought with a large enough effect; inconclusive = small, poorly fitted or top-dose-only effect, or another doubt; inactive = no such curve, though single readings can be large; an effect the other way counts as inactive or inconclusive.

SMILES | p53ts 32C kill | p53ts 39C kill | IMPase cell inh | IkB signaling | Peg3 imprint | Luciferase inh
Cc1ccc2oc(-c3ccc(NC(=O)c4oc5ccc(Cl)cc5c4C)cc3)nc2c1 | 7% | 1% | -3 | 1% | -9%[10.9 µM] | ·
COc1ccc(/C=C/C(=O)c2ccc(C)s2)cc1 | 32µM* | 21% | -6 | · | -5% | ·
CCCCC[C@H](O)c1cccc(OCc2ccc3ccccc3n2)c1 | 12% | 42% | 7 | 9% | · | -11%
COc1cc(/C=C\C(=O)N2CCC=CC2=O)cc(OC)c1OC | 6.3µM* | 6.3µM* | -1[20.6 µM] | ? | -35%[16.8 µM] | 3%[25.5 µM]
COc1ccc([C@@H]2OC[C@]3(COC(C)=O)[C@H](C)C=C(C)[C@@H]2[C@H]3C)cc1 | · | · | · | -1%[11.4 µM] | · | 3%[11.4 µM]
COc1ccc(OC2C=CC(C#Cc3ccc(Br)cc3)OC2CO)c(C(C)(C)C)c1 (stereo unspecified) | 7%[9.22 µM] | -16%[9.22 µM] | · | · | · | ·
O=C(COc1ccc2oc(-c3ccccc3)cc(=O)c2c1)NCc1ccco1 | -19% | -20% | -1 | 10% | -31% | 7.9µM*
O=S(=O)(c1ccc2c(c1)OCCO2)N1CCN(c2nc3ccccc3s2)CC1 | -8% | -11% | -12 | 4% | -6% | 0%
CCc1ccc(C(=O)CN(C#N)c2nc(C)cc(C)n2)cc1 | · | · | 15 | · | · | ·
Cc1cc2nc(-c3ccc(SCC(=O)N4CCOCC4)nc3)[nH]c2cc1C | 6.3µM* | 7.9µM* | -2 | ? | -27% | 2.5µM*
CSc1ccccc1-c1nnc(-c2ccc(Cl)cc2Cl)o1 | · | · | 2 | · | · | ·
Cc1ccc(-n2ncc3c(NCCO)ncnc32)cc1Cl | -15% | 16µM* | · | ? | 19%[10.9 µM] | ·
CC(=O)n1nc(-c2ccco2)nc1SCc1ccccc1 | 13µM* | ? | -2 | 7% | 1% | -17%
c1ccc(Nc2nc3ccccc3[nH]2)nc1 | -11% | -7% | 8 | ? | -57% | 20µM*
O=S(=O)(Nc1cccc(-c2ccc(N3CCCCC3)nn2)c1)c1ccc(Cl)s1 | 10µM* | 5µM* | · | ? | -16%[10.9 µM] | ·
O=c1cc(-c2ccccc2Cl)oc2cccc(O)c12 | · | · | · | · | -10%[97.3 µM] | ·
COc1ccc2c(=O)c(-c3nc(C)cs3)coc2c1 | · | · | -5 | · | · | 2µM*
CCc1ccc(NC(=O)CSc2nnc3[nH]c(=O)cc(-c4ccccc4)n23)cc1 | 2% | 6.3µM* | · | 3% | 7%[10.9 µM] | ·
Cc1ccc2nc(NCc3ccccc3)[nH]c2c1 | · | · | 1 | · | · | 10µM*
CCCCCCn1c(CN2CCC(C)CC2)nc2c1c(=O)n(C)c(=O)n2C | -17% | 8% | -10 | -2% | -15% | 2%
CC(=O)Nc1ccc(-c2nc3c(C)cccc3[nH]2)cc1 | ? | ? | -5 | ? | -66% | 3.2µM*
CCc1ccc(C(=O)c2cn(CC(=O)Nc3ccc4c(c3)OCO4)c3ccc(Cl)cc3c2=O)cc1 | -28% | 13µM* | · | 1% | -21%[10.9 µM] | ·
COC(=O)C/C=C\[C@@H](C)[C@@H](/C=N\O[C@@H](C)CN1CCCCc2nc(C)c(C)cc21)OC | -2%[9.22 µM] | 4%[9.22 µM] | · | · | · | 1%[11.4 µM]
Cc1cc(N2CCC(C)CC2)n2ncc(-c3ccccc3)c2n1 | ? | ? | 13 | ? | -20% | 16µM*
Cc1noc(C(=O)Nc2ccc3c(c2)OCO3)c1Cl | ? | -26% | -10 | 5% | -75% | 13µM*
SMILES | p53ts 32C kill | p53ts 39C kill | IMPase cell inh | IkB signaling | Peg3 imprint | Luciferase inh
Cc1cc(=O)[nH]c(S/C=C/c2ccccc2)n1 | 6.3µM* | 5µM* | -1 | ? | -85% | 16µM*
O=C(CSc1nnc2ccccn12)c1ccc2c(c1)OCCO2 | ? | -11% | 1 | 0% | -86% | 16µM*
CCN1C(=S)SC(=O)C1=C1C=C(C)OC(C)=C1 | -1% | 4% | 5 | -5% | 2% | -5%
O=C(Nc1ccccc1-c1nc2ccccc2o1)c1ccc2c(c1)OCCO2 | -12% | 0% | · | -1% | -2% | 0%
c1ccc2oc(SCc3nc4ccccc4s3)nc2c1 | -25% | -17% | -17 | ? | -23% | 16µM*
CS(=O)(=O)c1ccc2nc(NC(=O)c3cccs3)sc2c1 | 2.5µM* | 2.5µM* | -6 | ? | -87% | 1µM*
Cc1cc(C(=O)Nc2nc3ccc(S(C)(=O)=O)cc3s2)c(C)o1 | ? | -27% | 6 | 2% | -84% | 2µM*
Cc1cc(C)c(C#N)c(SCC(=O)Nc2ccccc2C(N)=O)n1 | 13µM* | 2µM* | -3 | 1% | -2% | -14%
Cc1ccc2nc(NC(=O)CSc3[nH]c(=O)ncc3C)sc2c1 | 7% | ? | · | 2% | -21%[10.9 µM] | ·
COc1cc(NC(=O)C2=C(C)Nc3nnnn3C2c2ccc(SC)cc2)c(OC)cc1Cl (stereo unspecified) | 16% | 38% | · | ? | 6%[10.9 µM] | ·
Cc1cccc(C)c1NC(=O)c1ccc2c(c1)nnn2C1CCCC1 | -1% | ? | · | 0% | 6%[10.9 µM] | ·
CC(C)(C)C(=O)c1sc(Nc2ccccc2)nc1N | -25% | ? | 12 | ? | 4% | 13µM*
O=C1C(SCCO)=C(SCCO)C(=O)c2ccccc21 | 0.63µM* | 0.79µM* | 36 | ? | -74% | -1%
Cc1csc(SCC(=O)c2cc(C)n(Cc3cccs3)c2C)n1 | 13µM* | 13µM* | 3 | ? | -34% | 4µM*
COc1ccc(-c2nc(-c3ccncc3)no2)cc1OC | -10% | -12% | 4 | ? | -53% | ?
Cc1nn(CC(=O)NC2CCC(C)CC2)c(=O)c2c1sc1ccccc12 (stereo unspecified) | -19% | ? | · | ? | -7%[10.9 µM] | ·
CC1(C(=O)Nc2cccc(C(F)(F)F)c2)Cc2ccccc2C(=O)O1 (stereo unspecified) | -13% | -6% | · | -1% | -10%[10.9 µM] | ·
Cc1cc([C@](C)(N)C(=O)O)ccc1P(=O)(O)O | 1% | -5% | -4 | 1% | -1% | 25µM*
Cn1ccc2cc(NC(=O)Nc3cccnc3)ccc21 | ? | 16µM* | 2 | 0% | -24% | 16µM*
COc1ccccc1-c1ccc(NC2CCCCC2)nn1 | ? | ? | 4 | 10% | -29% | 13µM*
CC(=O)OCc1nc2ccccc2s1 | · | · | 0 | · | · | ·
Cc1nn(Cc2ccc(Cl)cc2Cl)c(C)c1NC(=O)c1nn(C)cc1Cl | · | · | 9 | · | · | ·
COc1ccc(OC2C=CC(c3ccccc3)OC2CO)cc1 (stereo unspecified) | 3%[9.22 µM] | 2%[9.22 µM] | · | · | · | ·
O=C(Nc1ccon1)c1cc2c(s1)CCCCCC2 | -16% | ? | 3 | 2% | -13% | 25µM*
Cc1cc(C)cc(NC(=O)CN(c2cc(C(F)(F)F)ccc2Cl)S(=O)(=O)c2ccccc2)c1 | -2% | -7% | -4 | ? | -14%[10.9 µM] | ·
